This note sets out measurements from the supplement of paper PMC12632987.

Sequences and labels used below:
B1: usp_38_diff_out_15_91_162 (protein)
chain: LESKLQAARGTADYAREMQERAEELGLEEEAALLQKVRDAAEELAKLYEELIALQKAGADQAEIDKVRKEAKKLLEELNKLISEAVPAAARILLKEQERE
B2: usp_38_diff_out_15_91_159 (protein)
chain: LESKLEAARGVAAWAEEMAARARELGLEEEAALFEEVAAAARELAELLEKIIKLKKEGADPKEIEAARKEAKAAEARLNELLSRAVPAAARVLLAEQERE
B3: usp_38_diff_out_15_114_141 (protein)
chain: SAEEEAAAELREREVAAGLAVARDLLAELEELARRGRLTPAREERLLLGLRGLARLAIELGDRELAEEVLRALDAFAAIASPELRAEAEALRAELEAAMA
B4: usp_38_diff_out_15_85_150 (protein)
chain: TPEELKAEIEREIEEAERLLERAEELLRDPEAPLEEIRRVLDEAAEALGRADHLARELRRLSPEYRAYVEEVLKRLDELVDRLEELAREAFLREADELEA
B5: usp_38_diff_out_16_109_165 (protein)
chain: SQDEEADRLLAEAAIANLKALAKEAKEELKKLKARGASPEVLAAYQKLADTAEAAAKAIEAALKAGKNLRETTDKQLDAVGAAAAAASALRRAEARERSA
B6: usp_38_diff_out_15_114_143 (protein)
chain: SEEEEAEEELRRLEIEEGLRVAEELLAELEELRKRGRLTPAREERLLLGLEGLAILAIELGDEELARRVLEALRALAEISSPETRARAEALAAELEAAMA
B7: usp_38_diff_out_15_91_160 (protein)
chain: LESKLQAAKGTADWAKEMREEAEELGLEEEAALLEEVRKLAEELAKLLEELIKLEKEGAPQEEIDKLRKEAKEKEKELNEAISKAVPAAARILLARQEKE
B8: usp_38_diff_out_15_85_149 (protein)
chain: KIEELKKQLQAAIDEAEALLAEAEALLKKGTPEALEAARKALDAAAKAIGQADQLLRELRKAGADKEELEAYQKRLDALTDRYEALARELFEKEMELQEK
B9: usp_38_diff_out_15_114_140 (protein)
chain: SAEEEAAEELRQREIAAGRDVARDLLAELRELKKRGRLTPAREERLLLGLEGLARLAIELGDEELARLVLEALDAFAEISDPETQARARALRAELEAAMA
B10: usp_38_diff_out_14_75_137 (protein)
chain: SRKEELRERLAEARARLDALVAEGRITGRLEVELRGILHIAEEAIEAGRLEEAERLLDIAERALDDPANARAIIRANEDFIVSTAKKLDLERIEEEEERR
B11: usp_38_diff_out_15_85_152 (protein)
chain: SPEEIKKEIKKEIEKAKELIKEAKKLLKDPNAKLEEIRKVLDEAAKALGKAEYLARELRKLSPEYREEVKEYLKELDELVDELEKLEREAFLRMAEEQEA
B12: usp_38_diff_out_15_91_164 (protein)
chain: MSSKTIATKGTRDYLKDAAAEAKELGLEETAKALEEAAALADQLLDLLEQLEKAEKEGADQAEIDKLRKEAKELDAKLNEKISELVPGLAELEQKRIERE
B13: usp_38_diff_out_15_91_161 (protein)
chain: LESKLQAAEGTADYAKEMKAEAEKLGLEEQAKKLQEVADAAKKLAELYKKLIKLEKEGAPKEEIEKVRKEAKKLEEELNKLISEAVPYMAEILLKKQEKE
B14: usp_38_diff_out_14_75_138 (protein)
chain: SREEELRKRLEEAEARLAELVAQGKITGRKEVELRGILHIAREAIEAGRLEEAEKLLDIAEEALENPEKAKEIIDENEDFIVSTAKELALREIEEEEKRR
B15: usp_38_diff_out_15_17_145 (protein)
chain: DEEARRLELEAERAAMDAVIADARATLTRLAAKAKAAGWAEVAAEYEAAIAALDAGDLEAAAEHLERAARLLWDKNPRDATIAGGLAYALRRKVELDRLE
B16: usp_38_diff_out_15_85_153 (protein)
chain: SPEEIKKEIEREIEEAERLIEEARRLLEDPEAPLEEVREVLDEAARHLGRAQHLARELRRLSPEYREFVKEAEKRLDELVDELEELAREAHLREAEELEA
B17: usp_38_diff_out_15_85_157 (protein)
chain: AAEALKAEIQAKIAEAKALLAEAKALLADPAAPLAEIEAVLDAAARALGQAQALARQLRREFPEQAAFVKAANAELDALTDELTALARAAFERRAEADLA
B18: usp_38_diff_out_15_85_155 (protein)
chain: EAEELKREIEREIEEARRLLEEARALLADPAAPLAAIREVLDRAAEALGRAEALARELRRRFPEYREFVKKALEELDRLTDELERLAREAFEREADALAA
B19: usp_38_diff_out_15_42_146 (protein)
chain: SQLEEELRLIVEAMEAERDRVVADVATLPEAKLKRLARRNLEGAKGEAERTGDPVAAEIAALYEEGLANPATLKAKMQEAVRLTYDRAIAEVRRRMEEEA
B20: usp_38_diff_out_16_109_170 (protein)
chain: SQDEEADRLLAEATIENLKALAEEAKERLKKLEAKGASAEVLKAYKDLAETAKKAAEEIKEALKKGENIRETTDKKWDEVGKAAAAASEARRAEARARSA
B21: usp_38_diff_out_16_109_166 (protein)
chain: SADEEADRLLAEAAIENFEKLAEEAKEELKKLKAKGASEEVLKAYEDLAKTAREAAEKIREALERGENLRETTREQWDKVGAKAAEASELRRAEARERSA
B22: usp_38_diff_out_15_85_147 (protein)
chain: ALEELRRELEEAIREARRLLEEARKLLAEKTPEALKAAREALDRAAEHLGRAAELLRELRRAGADPAELARLQAELDELVDEYEKLALELFEKEIELQEA
B23: usp_38_diff_out_16_109_168 (protein)
chain: SADEEADRLLAEAAIANFRALAADAEAELKRLEARGASPAVLKAYADLAAKAKEAAATIEAALAKGENLRETTDAQWDAVGAAAARASELRRAEARERSA
B24: usp_38_diff_out_15_17_144 (protein)
chain: DPESEALYREALRANIASVFDEAAAIAAKRAARAEAEGNAELAAALRRLRDLLEHRDETPLADIAAAARELAALAEEAGDYRTAAIAGGVAAAAEELAEL
B25: usp_38_diff_out_15_85_156 (protein)
chain: EAEKLKEEIERKIKEAEKLLKEAKKLLADPKAPLEEIRKVLDKAAEALGEAEKLARELRRKFPEEREYVKEVLKRLDKLVDELEKLAREAFEREADALLA
B26: usp_38_diff_out_15_85_154 (protein)
chain: EAEELKREIEEEIRRAEELLAEAEALLADPAAPLEEIEAVLDEAARALGRAEALARELRRRFPEYREYVKEVLERLDELTDRLLALETEAFERRAEEDLA
B27: usp_38_diff_out_15_114_142 (protein)
chain: SAEEEAEEELRELEIKAGKDVAEELLEELKELRKRGRLTPAREERLLLGLRGLAILAIELKNKELAELVLEALEEFAKISDPETRAEAEKLAAELKKAMA
B28: usp_38_diff_out_15_114_139 (protein)
chain: SEEEEAEEELRKLEIEQGKKVAEDLLAELERLAKEGRLTPAREERLLLGLKGLAKLAIELKDKELAELVLKALEAFAKISSPEHRKEAEKLAKELKEAMA
B29: usp_38_diff_out_16_109_169 (protein)
chain: SADEEADRLLAEAAIANFRALAEEARARLARLKARGASPAVLAAHQALADTAEAAAAEIEAALAAGENLRETTDRQWDAVGAAAAAASAALRAEARARSA
B30: usp_38_diff_out_15_91_163 (protein)
chain: MSSRTIATEGTLKRLKEDAELARELGLEETAKKAEEAAKLAEELLKLLKEREKAIKAGAPKEEIEKLRKEAKKKEKELNEKLSELVPDWAELELKRIEKE
B31: usp_38_diff_out_15_85_151 (protein)
chain: SPEELKKKIEEKLEEARRLLEEARRLLADPNAPLEEIRKVLDEAARALGEAEHLARELRKLSPEYREEVEKYLKELDELVDELEALAREAFLREAEAQEA
B32: usp_38_diff_out_16_109_167 (protein)
chain: SADEEAAKLLAEATIKELKALAKEAEERLKKLKAKGASEEVLAAEKKLADTAKKAAEEIEKALKKGENILETTNKKWDEVGAAAAEAAELRRAEARARSA

For the test, the target named is T1, USP38, Q8NB14.
T1 chain: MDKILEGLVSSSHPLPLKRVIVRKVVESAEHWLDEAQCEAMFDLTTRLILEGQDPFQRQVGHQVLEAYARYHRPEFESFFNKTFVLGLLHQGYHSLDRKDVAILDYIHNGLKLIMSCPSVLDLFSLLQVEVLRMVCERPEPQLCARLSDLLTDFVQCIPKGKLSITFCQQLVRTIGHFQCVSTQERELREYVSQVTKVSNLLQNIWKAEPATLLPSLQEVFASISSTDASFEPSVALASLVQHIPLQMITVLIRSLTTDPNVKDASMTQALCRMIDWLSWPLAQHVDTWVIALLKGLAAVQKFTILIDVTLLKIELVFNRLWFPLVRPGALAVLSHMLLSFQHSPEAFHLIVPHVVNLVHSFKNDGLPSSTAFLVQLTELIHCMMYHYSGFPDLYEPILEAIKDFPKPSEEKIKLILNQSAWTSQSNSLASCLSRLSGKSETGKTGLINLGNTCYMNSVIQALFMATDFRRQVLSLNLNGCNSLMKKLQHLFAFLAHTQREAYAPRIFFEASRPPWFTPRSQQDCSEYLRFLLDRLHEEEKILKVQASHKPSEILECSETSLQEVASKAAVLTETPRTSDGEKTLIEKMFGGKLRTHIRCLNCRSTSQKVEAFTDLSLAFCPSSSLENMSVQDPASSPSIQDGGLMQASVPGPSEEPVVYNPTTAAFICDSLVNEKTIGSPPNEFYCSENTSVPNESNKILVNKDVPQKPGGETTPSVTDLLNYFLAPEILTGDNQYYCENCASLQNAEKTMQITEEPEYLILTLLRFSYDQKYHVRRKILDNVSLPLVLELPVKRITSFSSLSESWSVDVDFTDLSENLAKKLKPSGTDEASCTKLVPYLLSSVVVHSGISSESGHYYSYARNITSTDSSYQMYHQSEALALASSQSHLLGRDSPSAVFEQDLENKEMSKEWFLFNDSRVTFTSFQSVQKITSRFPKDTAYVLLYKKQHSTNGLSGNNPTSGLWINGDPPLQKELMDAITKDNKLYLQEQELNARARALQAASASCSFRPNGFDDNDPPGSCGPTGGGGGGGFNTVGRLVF
Description: median log2 fold change of GCK-ALFA target abundance (FLAG IP / Myc IP barcode read proportion) (log2 ratio); each designed protein is fused to an ALFA-tag nanobody in HEK293 cells to bring the named protein to FLAG-tagged glucokinase (GCK); Myc marks an untargeted standard; higher = target protein stabilised (more abundant). The following applies: target protein: 3xFLAG-MCP-GCK-ALFA reporter; HEK293 landing pad (RPLP). In short, it runs like this:
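HEK293 landing-pad cells received a recombined binder library fused to the ALFA nanobody and were induced with 2 μg mL^−1 doxycycline, then transfected with a plasmid encoding a FLAG-tagged target and a Myc-tagged standard. Lysates were collected after 48 h for anti-FLAG and anti-Myc immunoprecipitation, and the circular RNA barcodes were reverse transcribed, amplified and sequenced. Target abundance for each binder is the median log2 ratio of FLAG to Myc barcode read proportions. Barcodes had to reach a proportion of at least 10^−7 in both replicates, each binder needed at least 3 barcodes per replicate, a pseudocount of 10^−6 was applied, and the two replicates were pooled.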
Turning to B1, the “median log2 fold change” value was -0.243.

Consider B2, for which the “median log2 fold change” value was -0.149.

B3: the “median log2 fold change” value was determined as 0.234.

Consider B4, for which the “median log2 fold change” value stood at 0.0224.

In the case of B5, the “median log2 fold change” value came out at 0.0224.

On to B6, for which the “median log2 fold change” value is -0.119.

Consider B7, for which the “median log2 fold change” value is 0.0652.

In the case of B8, the “median log2 fold change” value turned out to be 0.113.

Turning to B9, the “median log2 fold change” value worked out at 0.0749.

B10: the “median log2 fold change” value is 0.124.

Turning to B11, the “median log2 fold change” value was 0.113.

Take B12: the “median log2 fold change” value was determined as 0.19.

Take B13: the “median log2 fold change” value was -0.0204.

Regarding B14, the “median log2 fold change” value is 0.163.

Turning to B15, the “median log2 fold change” value is -0.0496.

For the molecule B16, the “median log2 fold change” value was -0.141.

Consider B17, for which the “median log2 fold change” value was determined as 0.104.

B18: the “median log2 fold change” value was 0.127.

With B19, the “median log2 fold change” value was -0.607.

Consider B20, for which the “median log2 fold change” value worked out at 0.177.

For the molecule B21, the “median log2 fold change” value amounted to 0.186.

As to B22, the “median log2 fold change” value was found to be 0.0216.

Consider B23, for which the “median log2 fold change” value worked out at 0.16.

For the molecule B24, the “median log2 fold change” value amounted to 0.158.

In the case of B25, the “median log2 fold change” value is -0.0522.

On to B26, for which the “median log2 fold change” value is -0.0616.

As for B27, the “median log2 fold change” value stood at 0.0926.

For B28, the “median log2 fold change” value is 0.292.

As for B29, the “median log2 fold change” value was -0.16.

For the molecule B30, the “median log2 fold change” value stood at 0.082.

Regarding B31, the “median log2 fold change” value stood at 0.0262.

Turning to B32, the “median log2 fold change” value was determined as 0.102.
